# Measured values as given in ChEMBL document CHEMBL3988442, “University of Dundee, Small-Polar-MMV Screening Library” (2021).
# About 960 (1.5%) of roughly 66,000 compounds showed an effect of 50% or more. The sample holds strong results, similar compounds and a random draw of the others, so the mix is not that of the screen.
# Tested on: Trypanosoma brucei
# Test: Trypanosoma brucei 72 hour study
# Format: functional, organism-based
# Set-up: scale not given: in the data most compounds retested in dose-response had high values
smiles,measurement,setting,value
Cn1cc(CN2CCc3onc(C(=O)N4CCCC4)c3C2)cn1.O=C(O)C(F)(F)F,Percent Effect,"30.3 µM, […]",-19.54%
O=C(c1cscn1)N1C[C@H]2CCC[C@@]2(COCc2ccccn2)C1,Percent Effect,"30.3 µM, […]",-7.729%
Cc1ccc(CNC(CN2CCN(C)CC2)c2ccccc2)cc1C (stereo not given),Percent Effect,"30 µM, 30.03 µM",57.4%
Cc1cccc(CNC(CN2CCN(C)CC2)c2ccccc2)c1 (stereo not given),Percent Effect,"30 µM, 30.03 µM",38.01%
CN1CCN(CC(NCc2ccc(F)c(F)c2)c2ccccc2)CC1 (stereo not given),Percent Effect,"30 µM, 30.03 µM",-11.08%
COc1cccc(CNC(CN2CCN(C)CC2)c2ccccc2)c1 (stereo not given),Percent Effect,"30 µM, 30.03 µM",-23.58%
Cc1ccc(CNC(CN2CCN(C)CC2)c2ccccc2)cc1 (stereo not given),Percent Effect,"30 µM, 30.03 µM",0.9317%
CN1CCN(CC(NCc2cccc(O)c2)c2ccccc2)CC1 (stereo not given),Percent Effect,"30 µM, 30.03 µM",100.4%
Cc1noc(C)c1CNCC1Cn2nncc2CO1.O=C(O)C(F)(F)F (stereo not given),Percent Effect,"30.3 µM, […]",-105.3%
COCC1CN(C(=O)CS(C)(=O)=O)Cc2ncn(CC3CC3)c21 (stereo not given),Percent Effect,"30.3 µM, […]",-30.37%
C1CCN(CCO[C@@H]2CC[C@H]3[C@H]2OCCN3CC2CCOCC2)C1.O=C(O)C(F)(F)F.O=C(O)C(F)(F)F,Percent Effect,"30 µM, 30.03 µM",-27.36%
Cc1ncsc1-c1nnc(C2CCN(Cc3ccccc3F)CC2)o1,Percent Effect,"30.3 µM, […]",-22.5%
CNCc1ccc([C@@H]2CN(C(C)=O)C[C@H]2C(=O)N(C)C)cc1.Cl,Percent Effect,"30.3 µM, […]",-5.387%
CN(C)CCN1CCC2(CCN(C(=O)c3ccncc3)CC2)C1=O.O=C(O)C(F)(F)F.O=C(O)C(F)(F)F,Percent Effect,"30.3 µM, […]",-21.17%
CN1CCOCC12CCN(Cc1ccoc1)CC2.O=C(O)C(F)(F)F.O=C(O)C(F)(F)F,Percent Effect,"30.3 µM, […]",-44.43%
Cn1cc(-c2c(C#N)c(N)nc3c2CCc2[nH]ccc2-3)cn1,Percent Effect,"30.3 µM, […]",27.56%
Cc1n[nH]c(C)c1-c1c(C#N)c(N)nc2c1CCc1[nH]ccc1-2,Percent Effect,"30.3 µM, […]",52.57%
COc1ncc(-c2c(C#N)c(N)nc3c2CCc2[nH]ccc2-3)cn1,Percent Effect,"30.3 µM, […]",-6.46%
CC(C)CN1C[C@H]2C[C@H](C(=O)N3CCCC3)[C@@H](C1)O2.O=C(O)C(F)(F)F,Percent Effect,"30.3 µM, […]",-50.57%
COc1cccc(-c2ncc3c(n2)N(C)CCN(CCN(C)C)C3=O)c1,Percent Effect,"30.3 µM, […]",19.59%
CN(C)CCN1CCN(C)c2nc(-c3ccccc3)ncc2C1=O,Percent Effect,"30.3 µM, […]",17.36%
CCc1ccc(-c2ncc3c(n2)N(C)CCN(CCN(C)C)C3=O)cc1,Percent Effect,"30.3 µM, […]",100.5%
Cl.O=C(O)[C@@H]1CCCN1c1nccc(Nc2ccccc2)n1,Percent Effect,"30.3 µM, […]",-31.15%
same,Percent Effect,"10 mM, 10 mM as filed; unlikely as a test dose",-16.56%
Cc1cc(F)ccc1-n1cc(O)c(C(=O)NCC2(O)CCC2)n1,Percent Effect,"30 µM, 30.03 µM",-18.18%
O=C(Cn1nnn(-c2cccs2)c1=O)NCC1CCOC1 (stereo not given),Percent Effect,"30 µM, 30.03 µM",53.07%
CCN(CC1CCOC1)C(=O)Cn1nnn(-c2cccs2)c1=O (stereo not given),Percent Effect,"30 µM, 30.03 µM",-61.65%
O=C(Cn1nnn(-c2cccs2)c1=O)N(CC1CCOC1)C1CC1 (stereo not given),Percent Effect,"30 µM, 30.03 µM",-28.27%
Clc1ccc(Cc2nc(CNCCn3cccn3)cs2)cc1,Percent Effect,"30.3 µM, […]",19.22%
Cc1cnn(CCCNCc2csc(COc3ccccc3)n2)c1,Percent Effect,"30.3 µM, […]",10.81%
c1ccc(OCc2nc(CNCCn3cccn3)cs2)cc1,Percent Effect,"30.3 µM, […]",-9.773%
Cc1cnn(CCNCc2csc(COc3ccccc3)n2)c1,Percent Effect,"30.3 µM, […]",54.15%
CC(Cn1cccn1)NCc1csc(COc2ccc(F)cc2)n1 (stereo not given),Percent Effect,"30.3 µM, […]",4.13%
c1ccc(-c2nc(CNCCn3cccn3)cs2)cc1,Percent Effect,"30 µM, 30.03 µM",-63.26%
CC(Cn1cccn1)NCc1csc(COc2ccccc2)n1 (stereo not given),Percent Effect,"30.3 µM, […]",63.51%
c1ccc(Cc2nc(CNCCn3cccn3)cs2)cc1,Percent Effect,"30.3 µM, […]",100.2%
CC(Cn1cccn1)NCc1csc(Cc2ccccc2)n1 (stereo not given),Percent Effect,"30.3 µM, […]",32.28%
CCS(=O)(=O)N1C[C@H]2C[C@H](C(=O)N(C)C)[C@@H](C1)O2,Percent Effect,"30 µM, 30.03 µM",9.915%
O=C(NCC(=O)N1CCN(c2ccccc2)CC1)c1sccc1C1CC1,Percent Effect,"30 µM, 30.03 µM",8.848%
CCC(=O)N1CCN(CCn2cccn2)c2ncccc2C1.O=C(O)C(F)(F)F,Percent Effect,"30.3 µM, […]",-68.7%
N#Cc1ccc(C(=O)N2CC[C@H]3[C@H]2CCN3CC2CC2)cc1.O=C(O)C(F)(F)F,Percent Effect,"30.3 µM, […]",-8.518%
Cc1ccccc1-c1cncc(C2CCN(S(=O)(=O)N(C)C)CC2)n1,Percent Effect,"30.3 µM, […]",23.75%
CCC(=O)N1CCCN(Cc2cc(F)cc(Br)c2)CC1,Percent Effect,"30 µM, 30.03 µM",-27.39%
CN1C[C@H]2CC[C@@H]1CN(C(=O)COCc1nc3cc(F)ccc3[nH]1)C2,Percent Effect,"30 µM, 30.03 µM",-9.559%
CC(C)(C)n1ncc2c1CCCC2NCc1ccsc1 (stereo not given),Percent Effect,"30 µM, 30.03 µM",-15.69%
O=C(NCc1cnc2n1CCN(Cc1nccs1)CC2)C1CCC1.O=C(O)C(F)(F)F,Percent Effect,"30.3 µM, […]",-21.25%
COCC(=O)N1CCC2(CC1)CN(CC1CC1)c1ccc(F)cc12,Percent Effect,"30.3 µM, […]",19.77%
CCCc1cc(NCCCC2CCOC2)n2nccc2n1 (stereo not given),Percent Effect,"30.3 µM, […]",14.64%
CCc1nccn1CCNC1CCN(c2nc3ccc(Cl)cc3s2)CC1,Percent Effect,"30.3 µM, […]",100.4%
Cn1ccnc1SCCNC1CCN(c2nc3ccccc3s2)CC1,Percent Effect,"30 µM, 30.03 µM",-14.43%
CCCc1cc(CNC2CCN(c3nc4ccccc4s3)CC2)on1,Percent Effect,"30 µM, 30.03 µM",-8.839%
Cc1csc2c(N3CCC(NCCCC4CCOC4)CC3)ncnc12 (stereo not given),Percent Effect,"30 µM, 30.03 µM",-28.35%
Clc1ccc2nc(N3CCC(NCCCC4CCOC4)CC3)sc2c1 (stereo not given),Percent Effect,"30.3 µM, […]",69.37%
CCS(=O)(=O)CCNC1CCN(c2nc3ccc(Cl)cc3s2)CC1,Percent Effect,"30.3 µM, […]",67.3%
Cc1csc2c(N3CCC(NCCc4ccnn4C)CC3)ncnc12,Percent Effect,"30 µM, 30.03 µM",-26.9%
Cc1n[nH]c(SCCNC2CCN(c3nc4ccccc4s3)CC2)n1,Percent Effect,"30 µM, 30.03 µM",-5.585%
Cc1nc(NC(=O)c2c(-n3cnnn3)sc(C)c2C)sc1C,Percent Effect,"30 µM, 30.03 µM",-45.39%
O=C(O)C(F)(F)F.O=C(O)C(F)(F)F.c1cncc(OCc2noc3c2CN(Cc2ccco2)CC3)c1,Percent Effect,"30 µM, 30.03 µM",-42.06%
Cc1noc(C)c1CN1CCn2cc(CN3CCCCC3)nc2C1.O=C(O)C(F)(F)F,Percent Effect,"30.3 µM, […]",-9.044%
CCN1CCN(C(=O)c2cc(-c3cccn3C)n[nH]2)[C@H]2CS(=O)(=O)C[C@H]21,Percent Effect,"30 µM, 30.03 µM",-16.48%
CC(C)N1CC[C@H]2[C@H](C[C@@H](Cn3cncn3)N2c2nccs2)C1.O=C(O)C(F)(F)F.O=C(O)C(F)(F)F,Percent Effect,"30.3 µM, […]",-43.04%
COc1cccc(CN(Cc2ncc[nH]2)Cc2ccco2)c1.O=C(O)CC(O)(CC(=O)O)C(=O)O,Percent Effect,"30.3 µM, […]",-10.96%
Cc1ccc([C@]2(O)CC[C@H]3CN(Cc4cc(C)c(O)c(C)c4)C[C@H]32)nc1.O=C(O)CC(O)(CC(=O)O)C(=O)O,Percent Effect,"30.3 µM, […]",27.71%
CSc1ccc(CN2C[C@@H]3CC[C@@](O)(c4ccc(C)cn4)[C@@H]3C2)cc1,Percent Effect,"30.3 µM, […]",79.51%
Cc1ccc([C@]2(O)CC[C@H]3CN(Cc4ccc(Cl)cc4Cl)C[C@H]32)nc1,Percent Effect,"30.3 µM, […]",-1.046%
CN1CC2(CCCN(Cc3nnc(-c4ccccc4)o3)CC2)OC1=O (stereo not given),Percent Effect,"30 µM, 30.03 µM",-20.69%
CCNC(=O)c1nnn(Cc2ccccc2)c1OC,Percent Effect,"30 µM, 30.03 µM",40.11%
COCCNC(=O)c1nnn(Cc2ccccc2)c1OC,Percent Effect,"30.3 µM, […]",3.67%
CCN(CC)C(=O)c1nnn(Cc2ccccc2)c1OC,Percent Effect,"30 µM, 30.03 µM",61.55%
CCc1nnc(SC2CCCN(c3cccc(F)c3)C2=O)n1C (stereo not given),Percent Effect,"30 µM, 30.03 µM",-37.32%
CCOCC1CN(CCN(C)C)Cc2cnn(CC3CCCC3)c21.O=C(O)C(F)(F)F.O=C(O)C(F)(F)F (stereo not given),Percent Effect,"30 µM, 30.03 µM",-10.76%
Cc1ccc(C(=O)N2CC[C@@H](N(C)C)[C@@H]2Cc2cnn(C)c2)cn1.O=C(O)C(F)(F)F.O=C(O)C(F)(F)F,Percent Effect,"30.3 µM, […]",-478.3%
CC(=O)c1ccc(N2CCCC(CO)(CCOc3ccccc3)C2)nc1 (stereo not given),Percent Effect,"30 µM, 30.03 µM",71.93%
OCC1(CCOc2ccccc2)CCCN(c2ccc(Cl)cn2)C1 (stereo not given),Percent Effect,"30 µM, 30.03 µM",-34.7%
CC(=O)c1ccc(N2CCC(CO)(CCOc3ccccc3)CC2)nc1,Percent Effect,"30 µM, 30.03 µM",16.6%
Nc1nccc(N2CCCC(CO)(CCOc3ccccc3)C2)n1 (stereo not given),Percent Effect,"30 µM, 30.03 µM",82.96%
CC(=O)c1ccc(N2CCCC(CO)(CCc3ccccc3)C2)nc1 (stereo not given),Percent Effect,"30 µM, 30.03 µM",50.39%
CC(=O)c1ccc(N2CCCC(CO)(Cc3ccccc3C)C2)nc1 (stereo not given),Percent Effect,"30 µM, 30.03 µM",-6.304%
N#Cc1cccc(N2CCCC(CO)(CCOc3ccccc3)C2)n1 (stereo not given),Percent Effect,"30 µM, 30.03 µM",-42.71%
CC(=O)c1ccc(N2CCCC(CO)(Cc3ccccc3F)C2)nc1 (stereo not given),Percent Effect,"30 µM, 30.03 µM",-24.14%
N#Cc1ccc(N2CCCC(CO)(CCOc3ccccc3)C2)nc1 (stereo not given),Percent Effect,"30 µM, 30.03 µM",-38.44%
O=C(O)C(F)(F)F.O=C1CCCN1Cc1ncn2c1CN(C(=O)N1CCCC1)CCC2,Percent Effect,"30.3 µM, […]",-52.13%
Cc1occc1C(=O)N1CCC2(CCCN(c3ncc(F)cn3)C2)C1.O=C(O)C(F)(F)F (stereo not given),Percent Effect,"30.3 µM, […]",-25.24%
O=C(NCCCNc1ccc(C(F)(F)F)cn1)c1ccc2c(c1)OCO2,Percent Effect,10 µM,-42.23%
CC(C)n1ccnc1C1CCCN(c2ccccn2)C1 (stereo not given),Percent Effect,"30 µM, 30.03 µM",54.17%
NC(=O)NCC1CCCCN1C(=O)c1cccc(Cl)c1 (stereo not given),Percent Effect,"30.3 µM, […]",-13.75%
CN(C)c1ncc(C2Nc3cc(Cl)ccc3C3=NCCCN32)cn1.Cl (stereo not given),Percent Effect,"30.3 µM, […]",62.93%
c1ncc2c(n1)CN(c1ncnc3[nH]ccc13)CC2,Percent Effect,"30 µM, 30.03 µM",-32.45%
Cc1ncc2c(n1)CN(c1ncnc3[nH]ccc13)CC2,Percent Effect,"30 µM, 30.03 µM",-13.69%
CCOC(=O)C1(Cc2ccccc2)CCCN(Cc2nccn2CC)C1 (stereo not given),Percent Effect,"30.3 µM, […]",95.74%
COc1ncc(CN(CCCN2CCOCC2)Cc2ccc(C)o2)cn1.O=C(O)CC(O)(CC(=O)O)C(=O)O,Percent Effect,"30.3 µM, […]",-12.51%
CN(C)S(=O)(=O)N1CCC(c2n[nH]cc2-c2ccnc(N)c2)C1 (stereo not given),Percent Effect,"30.3 µM, […]",-8.179%
O=C(C1CCC1)N1C[C@@H]2CC[C@H](C1)N(S(=O)(=O)c1cccnc1)C2,Percent Effect,"30 µM, 30.03 µM",-15.99%
O=C(Nc1ccncc1)N(CCO)Cc1ccsc1,Percent Effect,"30.3 µM, […]",7.021%
Cl.O=C1CC2(CCCNC2)C(=O)N1Cc1ccc(Cl)cc1 (stereo not given),Percent Effect,"30.3 µM, […]",7.931%
